biological target: T1, PAX4 (Homo sapiens, UniProt O43316 9-242); test: PBM; 200 nM protein, PBS; conditions: dsDNA, one strand shown
T1 sequence: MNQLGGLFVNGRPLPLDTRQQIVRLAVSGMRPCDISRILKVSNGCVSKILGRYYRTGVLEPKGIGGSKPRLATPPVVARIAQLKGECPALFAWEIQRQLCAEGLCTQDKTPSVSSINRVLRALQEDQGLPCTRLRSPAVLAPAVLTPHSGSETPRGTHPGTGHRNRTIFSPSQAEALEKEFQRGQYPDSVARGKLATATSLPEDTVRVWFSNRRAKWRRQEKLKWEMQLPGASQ

**Q.** How did the binding signal turn out when ATTTTGGA was run?
**A.** 10.5 upbm affinity estimate (log intensity, higher = more binding, comparable within an allelic series)

**Q.** Which binding signal does the source give for TTAGTCAA here?
**A.** 10.9 upbm affinity estimate (log intensity, higher = more binding, comparable within an allelic series)

**Q.** GAATTGAA was tested. Which binding signal did it give?
**A.** 10.6 upbm affinity estimate (log intensity, higher = more binding, comparable within an allelic series)

**Q.** For AAAACCAT, which binding signal is on record?
**A.** 10.5 upbm affinity estimate (log intensity, higher = more binding, comparable within an allelic series)

**Q.** For CCAATCAG, which binding signal is on record?
**A.** 10.5 upbm affinity estimate (log intensity, higher = more binding, comparable within an allelic series)

**Q.** Which binding signal does the source give for CCACGTTA here?
**A.** 10.7 upbm affinity estimate (log intensity, higher = more binding, comparable within an allelic series)

**Q.** How did the binding signal turn out when AATTGCGA was run?
**A.** 10.7 upbm affinity estimate (log intensity, higher = more binding, comparable within an allelic series)

**Q.** GTTAACCA was tested. Which binding signal did it give?
**A.** 10.5 upbm affinity estimate (log intensity, higher = more binding, comparable within an allelic series)

**Q.** Which binding signal does the source give for ACTGATGC here?
**A.** 10.6 upbm affinity estimate (log intensity, higher = more binding, comparable within an allelic series)

**Q.** How did the binding signal turn out when ACTAACTA was run?
**A.** 10.8 upbm affinity estimate (log intensity, higher = more binding, comparable within an allelic series)

**Q.** AATAACGG was tested. Which binding signal did it give?
**A.** 10.8 upbm affinity estimate (log intensity, higher = more binding, comparable within an allelic series)

**Q.** How did the binding signal turn out when CGTTATGC was run?
**A.** 10.3 upbm affinity estimate (log intensity, higher = more binding, comparable within an allelic series)

biological target: T2, SIX6 (Homo sapiens, UniProt O95475 114-200, L167M); test: PBM; 200 nM protein, PBS; conditions: dsDNA, one strand shown
T2 sequence: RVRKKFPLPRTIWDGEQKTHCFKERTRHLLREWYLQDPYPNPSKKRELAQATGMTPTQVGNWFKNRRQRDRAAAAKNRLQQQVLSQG

**Q.** With CCGTATCG as the sequence, how does the binding signal read?
**A.** 9.97 upbm affinity estimate (log intensity, higher = more binding, comparable within an allelic series)

**Q.** Which binding signal does the source give for GGGATATA here?
**A.** 10.8 upbm affinity estimate (log intensity, higher = more binding, comparable within an allelic series)

**Q.** For GGTATCGA, which binding signal is on record?
**A.** 10.4 upbm affinity estimate (log intensity, higher = more binding, comparable within an allelic series)

**Q.** Which binding signal does the source give for GAGATATA here?
**A.** 10.8 upbm affinity estimate (log intensity, higher = more binding, comparable within an allelic series)

**Q.** Which binding signal does the source give for CGACACCA here?
**A.** 9.52 upbm affinity estimate (log intensity, higher = more binding, comparable within an allelic series)

**Q.** CGTATCGC was tested. Which binding signal did it give?
**A.** 10 upbm affinity estimate (log intensity, higher = more binding, comparable within an allelic series)

**Q.** Which binding signal does the source give for CCATATCG here?
**A.** 10.1 upbm affinity estimate (log intensity, higher = more binding, comparable within an allelic series)

**Q.** Which binding signal does the source give for ATCTATAC here?
**A.** 10.7 upbm affinity estimate (log intensity, higher = more binding, comparable within an allelic series)

**Q.** How did the binding signal turn out when ATATACCA was run?
**A.** 10.7 upbm affinity estimate (log intensity, higher = more binding, comparable within an allelic series)

**Q.** GTATCGAA was tested. Which binding signal did it give?
**A.** 10.2 upbm affinity estimate (log intensity, higher = more binding, comparable within an allelic series)

**Q.** GTATCGAC was tested. Which binding signal did it give?
**A.** 9.96 upbm affinity estimate (log intensity, higher = more binding, comparable within an allelic series)

**Q.** GGGGGATA was tested. Which binding signal did it give?
**A.** 10.8 upbm affinity estimate (log intensity, higher = more binding, comparable within an allelic series)

**Q.** Which binding signal does the source give for GGCGATAC here?
**A.** 10.1 upbm affinity estimate (log intensity, higher = more binding, comparable within an allelic series)

**Q.** AATATACC was tested. Which binding signal did it give?
**A.** 10.9 upbm affinity estimate (log intensity, higher = more binding, comparable within an allelic series)

**Q.** For ATATACCC, which binding signal is on record?
**A.** 11.1 upbm affinity estimate (log intensity, higher = more binding, comparable within an allelic series)

**Q.** CACGTATC was tested. Which binding signal did it give?
**A.** 10.2 upbm affinity estimate (log intensity, higher = more binding, comparable within an allelic series)

**Q.** Which binding signal does the source give for GTATCGGA here?
**A.** 10.1 upbm affinity estimate (log intensity, higher = more binding, comparable within an allelic series)

**Q.** How did the binding signal turn out when CGTATCAG was run?
**A.** 10.2 upbm affinity estimate (log intensity, higher = more binding, comparable within an allelic series)

**Q.** With CATATCGA as the sequence, how does the binding signal read?
**A.** 10.2 upbm affinity estimate (log intensity, higher = more binding, comparable within an allelic series)

**Q.** With CGTATCGA as the sequence, how does the binding signal read?
**A.** 10 upbm affinity estimate (log intensity, higher = more binding, comparable within an allelic series)

**Q.** With CGGATATA as the sequence, how does the binding signal read?
**A.** 10.8 upbm affinity estimate (log intensity, higher = more binding, comparable within an allelic series)

**Q.** GGGGTATA was tested. Which binding signal did it give?
**A.** 10.7 upbm affinity estimate (log intensity, higher = more binding, comparable within an allelic series)

**Q.** For TATATCCA, which binding signal is on record?
**A.** 10.7 upbm affinity estimate (log intensity, higher = more binding, comparable within an allelic series)

**Q.** How did the binding signal turn out when ATATACTC was run?
**A.** 10.7 upbm affinity estimate (log intensity, higher = more binding, comparable within an allelic series)

**Q.** For ACCGATAC, which binding signal is on record?
**A.** 10.2 upbm affinity estimate (log intensity, higher = more binding, comparable within an allelic series)

**Q.** Which binding signal does the source give for AGGTATAT here?
**A.** 10.8 upbm affinity estimate (log intensity, higher = more binding, comparable within an allelic series)

Source: article PMC11006913
